According to PubChem BioAssay (Tox21):
Inconclusive results are not listed. More than one record can exist for a structure, and the calls need not agree. The source made the active and inactive calls. Unless noted, the call rests on the fitted dose curve; in most records, active means well fitted curve in the direction sought with a large enough effect in the repeat runs; inconclusive means weak or mixed curves; inactive means no such curve, though single readings can be large; an effect the other way counts as inactive or inconclusive.

Experiments:
[1] = qHTS assay to identify small molecule antagonists of the thyroid receptor (TR) signaling pathway (AID 743065); further: series mostly up to about 70 µM; nearly all actives have a fitted effect of over 55% in size
How it was run: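 Antagonism measured as loss of luciferase signal in GH3 cells stably carrying a TRE-luciferase reporter, co-treated with compound and T3 (1 nM final) for 23.5 h at 37 C. Viability was read in the same well by CellTiter-Fluor.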

[2] = tested on: thyroid hormone receptor (rat, GH3 cells); test: qHTS assay to identify small molecule agonists of the thyroid receptor (TR) signaling pathway (AID 743066; calls by dose curve)
[3] = molecular target: Estrogen receptor (Homo sapiens) (UniProt P03372); test: qHTS assay to identify small molecule antagonists of the estrogen receptor alpha (ER-alpha) signaling pathway (AID 743069; active means well fitted curve in the direction sought with a large enough effect in the signal ratio in the repeat runs, not every such curve was filed as active; the % refers to the signal ratio)
How it was run: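 ER-alpha-UAS-bla GripTite HEK293 line; 2% charcoal-stripped FBS overnight; plated, 4 hr 37C/5% CO2; cpd in DMSO + 17beta-estradiol, 18 hr 37C; LiveBLAzer B/G FRET substrate 2 hr RT; fluorescence intensity.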

[4] = qHTS assay to identify small molecule antagonists of the estrogen receptor alpha (ER-alpha) signaling pathway - cell viability counter screen (AID 743074; calls by dose curve;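 further: HEK293 cells carrying ER-alpha-UAS-bla reporter stimulated with 17beta-estradiol; nearly all actives have a fitted effect of over 45% in size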)
[5] = molecular target: Estrogen receptor (Homo sapiens) (UniProt P03372); test: qHTS assay to identify small molecule agonists of the estrogen receptor alpha (ER-alpha) signaling pathway (AID 743075; calls by dose curve;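 further: HEK293 GripTite cells with ER-alpha and UAS-driven beta-lactamase reporter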)
[6] = molecular target: Estrogen receptor (Homo sapiens) (UniProt P03372); test: qHTS assay to identify small molecule agonists of the estrogen receptor alpha (ER-alpha) signaling pathway using the BG1 cell line (AID 743079); further: nearly all actives have a fitted effect of over 20% in size
[7] = qHTS assay to identify small molecule antagonists of the estrogen receptor alpha (ER-alpha) signaling pathway using the BG1 cell line (AID 743080; calls by dose curve;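 further: BG1 cells stimulated with 17beta-estradiol alongside compound; series mostly up to about 70 µM; nearly all actives have a fitted effect of over 25% in size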)
How it was run: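 Endogenous full-length ER-alpha in BG1-Luc-4E2 cells drives a stably integrated 4×ERE luciferase gene; compounds were tested against 17beta-estradiol over 21.5 h, with luminescence and multiplexed viability fluorescence recorded.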

[8] = qHTS assay to identify small molecule antagonists of the estrogen receptor alpha (ER-alpha) signaling pathway using the BG1 cell line - cell viability counter screen (AID 743081);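 further: compound given together with 17beta-estradiol as the ER stimulus; series mostly up to about 70 µM; nearly all actives have a fitted effect of over 45% in size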
Aromatase (Homo sapiens) = Aromatase (Homo sapiens) (UniProt P11511); test: qHTS assay to identify aromatase inhibitors (AID 743083); further: series mostly up to about 70 µM; nearly all actives have a fitted effect of over 55% in size
[9] = qHTS assay to identify aromatase inhibitors - cell viability counter screen (AID 743084);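 further: cells stimulated with testosterone during compound exposure; nearly all actives have a fitted effect of over 55% in size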
[10] = molecular target: Aryl hydrocarbon receptor (Homo sapiens) (UniProt P35869); test: qHTS assay to identify small molecule that activate the aryl hydrocarbon receptor (AhR) signaling pathway (AID 743085);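 further: HG2L7.5c1 human HepG2 liver cells with stably integrated DRE-driven firefly reporter; series mostly up to about 70 µM; nearly all actives have a fitted effect of over 15% in size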
How it was run: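 Steps: seed HepG2-AhR-luc cells; allow 5 h at 37C; pin-transfer test compound or vehicle; incubate 24 h at 37C; add viability dye (30 min, 37C) and read fluorescence; add luciferase substrate (30 min, RT) and read luminescence.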

[11] = qHTS assay to identify small molecule that activate the aryl hydrocarbon receptor (AhR) signaling pathway - cell viability counter screen (AID 743086);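 further: HepG2 liver cells carrying the AhR DRE luciferase reporter; series mostly up to about 70 µM; nearly all actives have a fitted effect of over 45% in size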
How it was run: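 Cytotoxicity counter screen: CellTiter-Fluor signal (30 min, 37 C) in 4000 HepG2 cells/well carrying the DRE-luciferase reporter, following 24 h compound exposure at 37 C.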

[12] = molecular target: Peroxisome proliferator-activated receptor gamma (Homo sapiens) (UniProt P37231); test: qHTS assay to identify small molecule antagonists of the peroxisome proliferator-activated receptor gamma (PPARg) signaling pathway (AID 743191; calls by dose curve; further: series mostly up to about 63 µM; nearly all actives have a fitted effect of over 30% in size)
How it was run: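 Beta-lactamase reporter under UAS control in HEK293H PPARg-bla cells; compound treatment 17 h at 37C. Read-out: fluorescence intensity after 1 h room-temperature incubation with LiveBLAzer B/G FRET substrate.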

[13] = qHTS assay to identify small molecule antagonists of the peroxisome proliferator-activated receptor gamma (PPARg) signaling pathway - cell viability counter screen (AID 743194); further: nearly all actives have a fitted effect of over 55% in size
How it was run: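 Viability was measured as CellTiter-Glo luminescence in GeneBLAzer PPARg UAS-bla HEK293H cells. These cells had been exposed 17 h at 37 C to compounds together with rosiglitazone at 50 nM final, with the beta-lactamase readout taken in the same wells.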

[14] = qHTS assay for small molecule agonists of the antioxidant response element (ARE) signaling pathway (AID 743202; active means well fitted activation curve with a large enough effect in the signal ratio in the repeat runs, not every such curve was filed as active; the % refers to the signal ratio; further: potency means the concentration at half of the fitted maximal effect)
How it was run: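 Quantitative high-throughput format in HepG2 cells bearing an integrated ARE-beta-lactamase reporter. Compound exposure lasted 16 h at 37 C, and fluorescence was read 2 h after adding LiveBLAzer B/G substrate at room temperature.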

[15] = qHTS assay for small molecule agonists of the antioxidant response element (ARE) signaling pathway - cell viability counter screen (AID 743203; calls by dose curve; further: nearly all actives have a fitted effect of over 55% in size)
How it was run: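 Following 16 hrs of compound treatment at 37C, HepG2 cells with an ARE-controlled beta-lactamase gene were lysed with CellTiter-Glo. Luminescence was read after 30 min at room temperature.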

[16] = qHTS assay for small molecule activators of the heat shock response signaling pathway - cell viability counter screen (AID 743209); further: nearly all actives have a fitted effect of over 50% in size
How it was run: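 Readout: CellTiter-Glo luminescence, 30 min at room temperature. System: HSE-bla HeLa cells, 1500/well, plated overnight. Treatment: compounds in DMSO, 5 h at 37 C.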

[17] = qHTS assay for small molecule activators of the heat shock response signaling pathway (AID 743210; active means well fitted activation curve with a large enough effect in the signal ratio in the repeat runs, with a control signal flat, not every such curve was filed as active; the % refers to the signal ratio;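 further: HeLa cells with beta-lactamase reporter driven by heat shock elements; series mostly up to about 63 µM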)
How it was run: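 HeLa HSE-bla cells, overnight plating; cpd in DMSO 5 h, 37 C; LiveBLAzer B/G FRET substrate 2.5 h RT; fluorescence intensity read.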

[18] = qHTS assay to identify small molecule agonists of the peroxisome proliferator-activated receptor delta (PPARd) signaling pathway - cell viability counter screen (AID 743211); further: nearly all actives have a fitted effect of over 55% in size
How it was run: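 Viability of GeneBLAzer PPARd UAS-bla HEK293H cells was assessed after 17 h compound incubation at 37C, using CellTiter-Glo reagent added after the reporter read and luminescence recorded 30 min later.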

[19] = molecular target: Peroxisome proliferator-activated receptor gamma (Homo sapiens) (UniProt P37231); test: qHTS assay to identify small molecule agonists of the peroxisome proliferator-activated receptor gamma (PPARg) signaling pathway (AID 743094; active means well fitted activation curve with a large enough effect in the signal ratio in the repeat runs, not every such curve was filed as active; the % refers to the signal ratio)
How it was run: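 Compounds dissolved in DMSO were added to PPARg UAS-bla HEK293H cells for 17 h at 37C, and reporter expression was quantified by fluorescence intensity after 1 h with LiveBLAzer B/G FRET substrate.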

Measured: Potency

Chain of Aromatase (Homo sapiens) (P11511 whole entry, looked up): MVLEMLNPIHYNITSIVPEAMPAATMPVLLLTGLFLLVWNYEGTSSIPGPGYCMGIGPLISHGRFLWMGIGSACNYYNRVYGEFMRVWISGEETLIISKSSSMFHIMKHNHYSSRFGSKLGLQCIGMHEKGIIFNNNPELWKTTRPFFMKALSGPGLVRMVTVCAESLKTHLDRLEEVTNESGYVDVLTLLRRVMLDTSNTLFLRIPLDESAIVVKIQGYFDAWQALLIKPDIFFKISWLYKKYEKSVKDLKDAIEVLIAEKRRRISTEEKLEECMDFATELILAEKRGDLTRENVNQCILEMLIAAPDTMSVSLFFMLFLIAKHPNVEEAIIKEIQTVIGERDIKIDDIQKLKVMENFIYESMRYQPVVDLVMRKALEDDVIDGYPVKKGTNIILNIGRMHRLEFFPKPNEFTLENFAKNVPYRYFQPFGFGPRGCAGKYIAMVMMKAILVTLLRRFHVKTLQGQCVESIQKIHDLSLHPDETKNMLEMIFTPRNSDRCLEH
Chain of Peroxisome proliferator-activated receptor gamma (Homo sapiens) (P37231 whole entry, looked up): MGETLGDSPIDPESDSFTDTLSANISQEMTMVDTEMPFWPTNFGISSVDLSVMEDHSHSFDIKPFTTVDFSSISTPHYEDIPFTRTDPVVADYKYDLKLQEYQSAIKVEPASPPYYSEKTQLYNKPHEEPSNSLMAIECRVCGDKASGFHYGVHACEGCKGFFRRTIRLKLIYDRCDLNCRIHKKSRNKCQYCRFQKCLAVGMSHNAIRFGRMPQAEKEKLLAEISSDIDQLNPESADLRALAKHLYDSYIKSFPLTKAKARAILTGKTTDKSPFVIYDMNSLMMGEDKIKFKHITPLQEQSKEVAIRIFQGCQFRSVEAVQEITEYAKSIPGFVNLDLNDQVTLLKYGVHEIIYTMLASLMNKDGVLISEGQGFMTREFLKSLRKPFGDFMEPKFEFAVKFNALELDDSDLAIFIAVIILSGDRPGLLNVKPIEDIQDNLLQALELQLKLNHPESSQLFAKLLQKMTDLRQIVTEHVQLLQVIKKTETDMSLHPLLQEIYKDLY
Chain of Estrogen receptor (Homo sapiens) (P03372 whole entry, looked up): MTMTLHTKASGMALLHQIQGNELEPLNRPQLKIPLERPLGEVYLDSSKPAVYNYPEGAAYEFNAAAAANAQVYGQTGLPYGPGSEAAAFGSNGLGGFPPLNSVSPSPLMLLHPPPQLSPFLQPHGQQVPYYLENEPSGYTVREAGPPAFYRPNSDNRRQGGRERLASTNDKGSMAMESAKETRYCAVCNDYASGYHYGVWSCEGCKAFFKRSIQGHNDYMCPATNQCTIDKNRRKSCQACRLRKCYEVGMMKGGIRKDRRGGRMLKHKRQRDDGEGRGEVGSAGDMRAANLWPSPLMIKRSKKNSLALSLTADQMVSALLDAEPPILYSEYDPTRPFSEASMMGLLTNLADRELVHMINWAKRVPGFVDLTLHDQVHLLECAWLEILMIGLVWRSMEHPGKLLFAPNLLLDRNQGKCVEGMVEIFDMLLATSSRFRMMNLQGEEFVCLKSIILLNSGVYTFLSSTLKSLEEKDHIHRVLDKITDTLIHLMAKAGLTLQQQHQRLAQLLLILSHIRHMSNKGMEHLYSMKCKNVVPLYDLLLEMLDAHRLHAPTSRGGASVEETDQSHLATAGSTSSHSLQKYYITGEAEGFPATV
Chain of Aryl hydrocarbon receptor (Homo sapiens) (P35869 whole entry, looked up): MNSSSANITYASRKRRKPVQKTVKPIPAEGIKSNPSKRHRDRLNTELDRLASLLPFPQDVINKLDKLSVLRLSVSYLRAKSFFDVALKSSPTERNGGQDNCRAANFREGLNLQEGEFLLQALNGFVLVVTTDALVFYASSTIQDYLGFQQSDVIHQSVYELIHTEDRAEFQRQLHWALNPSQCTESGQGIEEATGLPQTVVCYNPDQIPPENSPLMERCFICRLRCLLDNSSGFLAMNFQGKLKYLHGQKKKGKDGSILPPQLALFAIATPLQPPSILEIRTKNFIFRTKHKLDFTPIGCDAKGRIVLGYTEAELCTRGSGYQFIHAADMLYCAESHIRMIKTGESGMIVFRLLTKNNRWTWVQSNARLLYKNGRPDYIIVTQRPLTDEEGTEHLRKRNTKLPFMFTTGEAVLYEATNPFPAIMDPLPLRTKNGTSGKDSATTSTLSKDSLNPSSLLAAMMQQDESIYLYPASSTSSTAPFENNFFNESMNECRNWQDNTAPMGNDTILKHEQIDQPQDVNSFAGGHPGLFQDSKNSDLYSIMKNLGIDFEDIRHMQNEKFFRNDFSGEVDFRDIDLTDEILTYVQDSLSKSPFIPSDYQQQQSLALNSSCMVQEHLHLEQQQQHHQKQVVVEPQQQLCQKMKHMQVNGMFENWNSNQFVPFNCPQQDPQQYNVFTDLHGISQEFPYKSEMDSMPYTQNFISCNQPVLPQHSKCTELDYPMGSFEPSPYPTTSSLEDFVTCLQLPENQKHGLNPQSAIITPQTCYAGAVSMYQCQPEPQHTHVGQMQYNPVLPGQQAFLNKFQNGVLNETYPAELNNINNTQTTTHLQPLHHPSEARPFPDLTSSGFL

Cc1ccc([N+](=O)[O-])cc1S(=O)(=O)O
not listed: [19]
inactive: all other assays above

CCCCCCCC=O
not listed: [12]
inactive: all other assays above

O=C(O)c1ccc(S(=O)(=O)N(Cl)Cl)cc1
27.5 µM (active) and inactive: [14]
inactive: all other assays above

CC(C)c1cccc(C(C)C)c1
not listed: [15]
inactive: all other assays above

CC(=O)OCc1ccccc1
inactive: all assays above

C[Si]1(C)O[Si](C)(C)O[Si](C)(C)O[Si](C)(C)O1
not listed: [12]
inactive: all other assays above

CCCCCCCCCCO
not listed: [15]
inactive: all other assays above

OC1C(O)C(O)C(O)C(O)C1O (stereo not drawn)
not listed: [15]
inactive: all other assays above

c1ccc2c(c1)Cc1ccccc1-2
not listed: [14]
inactive: all other assays above

CC(=O)CCC=C(C)C
not listed: [14]
inactive: all other assays above

C=CCCCCCCCCC(=O)O
not listed: [12]
inactive: all other assays above

Brc1ccc(Br)c(Br)c1
not listed: [14] | [15]
inactive: all other assays above

CC(=O)Oc1ccc(C)cc1
inactive: all assays above

CCCCCCCCCCCC(=O)OC
inactive: all assays above

CNC(=S)N(C)C
not listed: [19]
inactive: all other assays above
